Source: PubChem BioAssay (National Center for Advancing Translational Sciences (NCATS))
DRD3 agonist: D3 dopamine receptor (human) agonism; max activation, %; 410,000 tested, 0.58% active; AID 652048; P35462; D3R DiscoveRx beta-arrestin cells, luminescence, 90 min; in the data active means max activation above about 30%; further: 0% is about no effect
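Cells at 1500/well, incubated overnight, then treated with pinned compounds (dopamine as control) for 90 min at 37 degrees C. DiscoveRx reagent added for 30 - 60 minutes at room temperature; luminescence read.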
D3 antag: D3 dopamine receptor (human) antagonism; P35462; D3R cells, DiscoveRx beta-arrestin luminescence, antagonist mode; stronger effect = lower value; max response, negative = inhibition, %; 360,000 tested, 2.5% active; in the data active means max response below about -50%; inconclusive means no clear call, values can overlap the other calls; further: on the % scale 0 is the no-effect control and ±100 the full control effect
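Cells plated overnight at 1500 cells/well, then exposed to library compounds with dopamine controls for 90 minutes at 37 degrees C. DiscoveRx reagent added for 30–60 minutes at room temperature; luminescence read, quantitative HTS format.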
D1 antag: antagonists of human D1 dopamine receptor; P21728; HEK293 TREx D1 cells, calcium flux, dopamine EC80; stronger effect = lower value; activity change, negative = inhibition, % at 10 µM; 360,000 tested, 3.2% active; AID 504652; in the data active means activity change below about -30%; further: on the % scale 0 is the no-effect control and ±100 the full control effect
Target sequence (P21728 whole entry, looked up): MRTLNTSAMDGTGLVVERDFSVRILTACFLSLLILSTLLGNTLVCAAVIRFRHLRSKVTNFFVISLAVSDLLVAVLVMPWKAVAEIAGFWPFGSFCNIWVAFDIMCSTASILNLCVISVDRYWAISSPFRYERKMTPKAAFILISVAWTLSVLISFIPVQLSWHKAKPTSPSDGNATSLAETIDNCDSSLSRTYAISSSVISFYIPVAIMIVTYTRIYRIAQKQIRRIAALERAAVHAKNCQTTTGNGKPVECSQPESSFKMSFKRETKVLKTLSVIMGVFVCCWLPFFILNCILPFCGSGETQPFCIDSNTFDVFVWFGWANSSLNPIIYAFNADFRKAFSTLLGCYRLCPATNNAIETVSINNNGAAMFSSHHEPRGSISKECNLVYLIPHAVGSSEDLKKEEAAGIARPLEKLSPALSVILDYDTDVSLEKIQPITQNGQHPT
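Inducible Hek293 Trex D1 cells (tetracycline, overnight, 30 C). Calcium dye 30–90 min RT. Antagonist mode: EC80 dopamine added after 180 s compound read.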
D1 PAM: potentiators of human D1 dopamine receptor | AID 504651 | 360,000 tested, 0.036% active | HEK293 TREx D1 cells, calcium flux, dopamine EC20 potentiation | potentiation, % at 10 µM | P21728; in the data active means potentiation above about 30%; further: 0% is about no effect
D1 ag: agonists of human D1 dopamine receptor; P21728; HEK293 T-REx D1 cells, calcium flux, agonist mode; activation, % at 2 µM; 360,000 tested, 1% active; AID 504660; in the data active means activation above about 30%; further: 0% is about no effect
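Tetracycline-induced HEK293 TREx D1 cells, force-coupled to calcium signalling, were dye-loaded with a no-wash calcium kit. Compound was pin-added after a 10 s baseline. Fluorescence was read kinetically at 1 cycle/s for 180 s, with calcium rises flagged as agonism.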
Starred values were filed as active, the others as inactive; ? = inconclusive; nt = no result given; ! = a repeat was not active. The list is not random: actives were taken first. Their share in the collection is about 6.1%.

SMILES | DRD3 agonist | D3 antag | D1 antag | D1 PAM | D1 ag
C[C@]12CC[C@H]3[C@@H](CCC4=C(O)C(=O)CC[C@@H]43)[C@@H]1CC[C@@H]2OC(=O)CCC1CCCC1 | 3 | nt | nt | nt | nt
CN(C)C1(CNC(=O)Nc2ccc(Cl)c(Cl)c2)CCCCC1 | -27 | -55* | -7 | -9 | 32*
O=C([O-])c1ccc(-[n+]2c(-c3ccccc3)cc(-c3ccccc3)cc2-c2ccccc2)cc1 | 55* | -15 | -14 | -7 | 5
O=C(N[C@H]1N=C(c2ccccc2F)c2cccc3c2N(CC3)C1=O)c1cc2ccccc2[nH]1 | -8 | nt | nt | nt | nt
COc1ccc(CCNCc2ccc(Br)cc2)cc1OC | -15 | -60* | -11 | -9 | 43*
CCC(=O)O[C@H]1[C@@H](N2CCCCC2)C[C@H]2[C@@H]3CC[C@H]4C[C@H](OC(C)=O)[C@@H](N5CCCCC5)C[C@]4(C)[C@H]3CC[C@@]21C | -15 | nt | nt | nt | nt
O=C(COc1ccccc1)N1CCN(CC2CC=CCC2)CC1 (stereo not given) | -14 | -57* | -2 | nt | 3
O=[As](O)(O)c1ccc(N=Nc2ccc(O)cc2)cc1 | -13 | -99* | 10 | -8 | 1
COC(=O)C1=C(c2ccc(-c3ccccc3)c(F)c2)C[C@@H]2CC[C@H]1N2C(=O)NCCO | 5 | 21 | -40* | -2 | 1
COc1ccc(CC(=O)N(C)C2CCCN(Cc3ccccc3F)C2)cc1OC (stereo not given) | -3 | -17 | 25 | -3 | 7
O=C(COc1ccccc1[N+](=O)[O-])N1CCN(CCc2ccncc2)CC1 | 2 | nt | -4 | 0 | 3
CN1CC(C(=O)c2ccc(F)cc2)C(c2ccc(F)cc2)C1 (stereo not given) | -13 | -129* | 1 | -8 | 5
CN(C)CCc1c[nH]c2ccccc12 | -13 | nt | nt | nt | nt
N#Cc1c(/N=C/c2ccc(O)cc2O)sc2c1C1CCN2CC1 | -7 | -16 | -22 | -3 | 34*
O=C1CN=C(c2ccccc2)c2cc(Cl)ccc2N1CC1CC1 | 2 | nt | nt | nt | nt
Cc1ccccc1-n1c(/C=C/c2ccccc2F)nc2ccccc2c1=O | 0 | nt | 0 | 0 | 1
CCN(CC)c1ccc(N=Cc2c(O)n(Cc3ccccc3)c(=O)[nH]c2=O)cc1 | 0 | -13 | -5 | -4 | 37*!
CCCOc1ccc(C2SCC(=O)Nc3c2c(C)nn3-c2cccc(C)c2)cc1OC (stereo not given) | 3 | nt | 4 | 6 | -1
COC(=O)C1=C(c2ccc(OC)c(OC)c2)C[C@@H]2CC[C@H]1N2C(=O)N1CCC(C)CC1 | -14 | ? | nt | -1 | -2
Nc1c(C(=O)NCCN2CCOCC2)c2nc3ccccc3nc2n1Cc1ccco1 | 7 | -27 | -42* | -3 | 4
CCS(=O)(=O)C(C)(C)S(=O)(=O)CC | 6 | nt | nt | nt | nt
CCCCn1nnnc1C(c1cccc2ccccc12)N1CCC2(CC1)C(=O)NCN2c1ccccc1 (stereo not given) | -10 | ? | nt | nt | nt
COc1ccc2c3c1O[C@H]1[C@@H](O)C=C[C@H]4[C@@H](C2)N(C)CC[C@@]341 | -4 | nt | nt | nt | nt
COc1ccccc1N1CCN(CCc2ccccc2)CC1 | -1 | -104* | -47* | -7 | 3
COc1ccc(Cn2c(O)c(C=NCCN3CCOCC3)c(=O)[nH]c2=O)cc1 | -7 | 0 | -37* | -4 | 1
SMILES | DRD3 agonist | D3 antag | D1 antag | D1 PAM | D1 ag
COC(=O)C1=C(c2ccc(F)cc2OCc2ccccc2)C[C@@H]2CC[C@H]1N2C(=O)NC1CCN(Cc2ccccc2)CC1 | -8 | -108* | nt | 4 | 2
O=C(CS(=O)C(c1ccccc1)c1ccccc1)NO (stereo not given) | 9 | nt | nt | nt | nt
NP(=O)(OCCCc1ccccc1)Oc1ccc(Cl)cc1 (stereo not given) | 4 | 0 | -17 | -1 | 1
CCc1ccccc1N1C(=O)/C(=C/c2ccc(N3CCN(C)CC3)o2)C(=O)NC1=S | -3 | -4 | 2 | -4 | 71*
COC(=O)C1=C(c2ccc(F)cc2OCc2ccccc2)C[C@@H]2CC[C@H]1N2C(=O)NCc1ccccc1 | -13 | -3 | -9 | -3 | 2
O=C(Nc1ccc(Cl)cc1C(=O)c1ccccc1)c1ccccc1Br | 1 | nt | 10 | 1 | 6
CC(CCc1ccccc1)NC(C)C(O)c1ccc(O)cc1 (stereo not given) | 0 | -70* | 22 | -3 | 6
CCOC(=O)c1[nH]ncc1CN1CCCC(C(=O)c2cccc(Cl)c2)C1 (stereo not given) | -15 | 1 | -13 | -12 | 43*
O=[N+]([O-])c1ccc(NC2CCCC2)c2ccncc12 | 4 | 15 | -22 | -1 | 13
CC1(C)COC(Nc2cccc(Cl)c2)=N1 | 14 | -55* | 4 | -2 | 3
c1ccc(CCN2CCC(N3CCN(c4ccccc4)CC3)CC2)cc1 | 69* | -24 | 1 | -5 | 1
O=P(O)(O)C(Cl)(Cl)P(=O)(O)O | 8 | nt | nt | nt | nt
COc1ccc(C[C@@H]2c3cc(O)c(OC)cc3CCN2C)cc1O | -31 | -117* | -88* | -11 | 0
CCC(C)OC(=O)c1c(N)n(Cc2cccs2)c2nc3ccccc3nc12 (stereo not given) | -3 | -12 | 1 | -3 | 2
[O]=[Cd] | -8 | nt | nt | nt | nt
CCC(=O)O[C@H]1CC[C@H]2[C@@H]3CCC4=CC(=O)CC[C@]4(C)[C@H]3CC[C@]12C | 18 | -5 | nt | nt | nt
CN1C(=O)C(=Cc2cc([N+](=O)[O-])ccc2N2CCCCC2)C(=O)N(C)C1=O | -1 | -3 | 2 | -3 | -1
CC(=O)NC1CCSC1=O (stereo not given) | 6 | nt | nt | nt | nt
O=C(Nc1ccc2c(c1)OCO2)c1cccn(Cc2ccc(F)cc2)c1=O | 3 | nt | nt | 0 | 0
COc1ccc(CNCCc2cccc(F)c2)c2ccccc12 | nt | nt | 29 | 4 | 37*
CCc1cc2c(s1)-n1c(C)nnc1CN=C2c1ccccc1Cl | 8 | nt | nt | nt | nt
FC(F)(F)c1ccccc1CN1CCN(Cc2ccccc2)CC1 | -24 | ? | 1 | 2 | 1
OC(COCc1ccc(Cl)cc1)CN1CC=C(c2ccccc2)CC1 (stereo not given) | 34* | ? | -8 | -6 | 29
COc1ccc(-c2nc(CN3C(=O)CN=C(c4ccccc4)c4ccccc43)c(C)o2)cc1 | 12 | nt | -23 | -4 | 13
CN(C)CCc1c[nH]c2cccc(O)c12 | -10 | nt | nt | nt | nt
CN1CCN(Cc2cc(C(C)(C)C)c(O)c(C(C)(C)C)c2)CC1 | -9 | -82* | -5 | -3 | 1
COc1ccccc1CN1CCN(C(=O)COc2ccccc2)CC1 | 1 | -81* | -5 | -2 | 0
